# In paper PMC11006913:
# Residue numbers refer to the chain shown, from its start.
# What was measured:
# Assay in all cases: PBM; 200 nM protein, PBS
# Conditions in all cases: dsDNA, one strand shown
# [1] = target: T1, SIX6 (Homo sapiens, UniProt O95475 114-200, L167I)
# T1 sequence: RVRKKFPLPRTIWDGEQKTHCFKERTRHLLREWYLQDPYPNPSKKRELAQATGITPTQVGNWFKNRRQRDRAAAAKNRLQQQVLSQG
# [2] = target: T2, SIX6 (Homo sapiens, UniProt O95475 114-200, L143V)
# T2 sequence: T1 sequence with L30V, I54L
# [3] = target: T3, SIX6 (Homo sapiens, UniProt O95475 114-200, H141N)
# T3 sequence: T1 sequence with H28N, I54L
# [4] = target: T4, SIX6 (Homo sapiens, UniProt O95475 114-200, T165P)
# T4 sequence: T1 sequence with T52P, I54L
# [5] = target: T5, SIX6 (Homo sapiens, UniProt O95475 114-200, L167M)
# T5 sequence: T1 sequence with I54M
# [6] = target: T6, SIX6 (Homo sapiens, UniProt O95475 114-200, L143M)
# T6 sequence: T1 sequence with L30M, I54L
# [7] = target: T7, SIX6 (Homo sapiens, UniProt O95475 114-200, L143I)
# T7 sequence: T1 sequence with L30I, I54L
# [8] = target: T8, SIX6 (Homo sapiens, UniProt O95475 114-200, T165G)
# T8 sequence: T1 sequence with T52G, I54L
# [9] = target: T9, SIX6 (Homo sapiens, UniProt O95475 114-200, T139Q)
# T9 sequence: T1 sequence with T26Q, I54L
# [10] = target: MSX2 (Homo sapiens, UniProt P35548 130-214, R199I)
# [11] = target: T10, SIX6 (Homo sapiens, UniProt O95475 114-200, T165A)
# T10 sequence: T1 sequence with T52A, I54L
# [12] = target: MSX2 (Homo sapiens, UniProt P35548 130-214)
# [13] = target: T11, SIX6 (Homo sapiens, UniProt O95475 114-200, L167V)
# T11 sequence: T1 sequence with I54V
# [14] = target: T12, SIX6 (Homo sapiens, UniProt O95475 114-200)
# T12 sequence: T1 sequence with I54L
# [15] = target: T13, SIX6 (Homo sapiens, UniProt O95475 114-200, T165I)
# T13 sequence: T1 sequence with T52I, I54L
# [16] = target: MSX2 (Homo sapiens, UniProt P35548 130-214, F161Y)
# [17] = target: T14, PAX4 (Homo sapiens, UniProt O43316 9-242, R200K)
# T14 sequence: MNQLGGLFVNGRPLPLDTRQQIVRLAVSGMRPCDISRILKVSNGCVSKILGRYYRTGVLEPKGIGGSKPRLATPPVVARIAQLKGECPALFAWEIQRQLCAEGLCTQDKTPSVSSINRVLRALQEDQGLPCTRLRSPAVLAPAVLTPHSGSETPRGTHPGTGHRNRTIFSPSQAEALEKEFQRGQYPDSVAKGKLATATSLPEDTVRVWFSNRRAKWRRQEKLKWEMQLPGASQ
# [18] = target: T15, PAX4 (Homo sapiens, UniProt O43316 9-242)
# T15 sequence: T14 sequence with K192R
# [19] = target: T16, PAX4 (Homo sapiens, UniProt O43316 9-242, R200Q)
# T16 sequence: T14 sequence with K192Q
# [20] = target: T17, PAX4 (Homo sapiens, UniProt O43316 9-242, F177V)
# T17 sequence: T14 sequence with F169V, K192R
# [21] = target: T18, PAX4 (Homo sapiens, UniProt O43316 9-242, F177Y)
# T18 sequence: T14 sequence with F169Y, K192R
# [22] = target: T19, PAX4 (Homo sapiens, UniProt O43316 9-242, R227W)
# T19 sequence: T14 sequence with K192R, R219W
# [23] = target: HOXC10 (Homo sapiens, UniProt Q9NYD6 254-340)
# [24] = target: ALX4 (Homo sapiens, UniProt Q9H161 200-286)
# [25] = target: ALX4 (Homo sapiens, UniProt Q9H161 200-286, Q225E)
# [26] = target: HOXA2 (Homo sapiens, UniProt O43364 129-215, R185T)
# [27] = target: T20, NKX2-6 (Homo sapiens, UniProt A6NCS4 118-204)
# T20 sequence: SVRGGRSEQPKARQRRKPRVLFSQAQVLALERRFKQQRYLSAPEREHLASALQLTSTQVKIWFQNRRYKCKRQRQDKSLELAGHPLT
# [28] = target: HOXA2 (Homo sapiens, UniProt O43364 129-215, R185K)
# [29] = target: HOXC10 (Homo sapiens, UniProt Q9NYD6 254-340, K271E)
# [30] = target: T21, NKX2-6 (Homo sapiens, UniProt A6NCS4 118-204, F151L)
# T21 sequence: T20 sequence with F34L
# [31] = target: HOXA2 (Homo sapiens, UniProt O43364 129-215, Y150S)
# [32] = target: HOXA2 (Homo sapiens, UniProt O43364 129-215)
# HOXA2 (Homo sapiens, UniProt O43364 129-215), sequence (O43364 129-215): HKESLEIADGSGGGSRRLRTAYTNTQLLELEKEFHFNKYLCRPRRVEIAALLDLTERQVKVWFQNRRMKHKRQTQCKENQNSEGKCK
# ALX4 (Homo sapiens, UniProt Q9H161 200-286, Q225E), sequence (Q9H161 200-286 Q225E): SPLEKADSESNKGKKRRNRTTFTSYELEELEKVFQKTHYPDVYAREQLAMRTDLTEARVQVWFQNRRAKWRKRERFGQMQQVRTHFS
# ALX4 (Homo sapiens, UniProt Q9H161 200-286), sequence (Q9H161 200-286): as the sequence (Q9H161 200-286 Q225E) above, with E26Q counted along it
# HOXC10 (Homo sapiens, UniProt Q9NYD6 254-340, K271E), sequence (Q9NYD6 254-340 K271E): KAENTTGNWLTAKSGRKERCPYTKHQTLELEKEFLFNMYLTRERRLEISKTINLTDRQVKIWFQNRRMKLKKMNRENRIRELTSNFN
# HOXA2 (Homo sapiens, UniProt O43364 129-215, R185K), sequence (O43364 129-215 R185K): as the sequence (O43364 129-215) above, with R57K counted along it
# HOXA2 (Homo sapiens, UniProt O43364 129-215, R185T), sequence (O43364 129-215 R185T): as the sequence (O43364 129-215) above, with R57T counted along it
# MSX2 (Homo sapiens, UniProt P35548 130-214, R199I), sequence (P35548 130-214 R199I): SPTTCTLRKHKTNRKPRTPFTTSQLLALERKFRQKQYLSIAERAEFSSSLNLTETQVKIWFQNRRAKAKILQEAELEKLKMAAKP
# MSX2 (Homo sapiens, UniProt P35548 130-214, F161Y), sequence (P35548 130-214 F161Y): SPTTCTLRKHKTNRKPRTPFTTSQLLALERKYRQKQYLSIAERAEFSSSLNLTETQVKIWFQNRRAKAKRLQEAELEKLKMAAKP
# HOXC10 (Homo sapiens, UniProt Q9NYD6 254-340), sequence (Q9NYD6 254-340): as the sequence (Q9NYD6 254-340 K271E) above, with E18K counted along it
# HOXA2 (Homo sapiens, UniProt O43364 129-215, Y150S), sequence (O43364 129-215 Y150S): as the sequence (O43364 129-215) above, with Y22S counted along it
# MSX2 (Homo sapiens, UniProt P35548 130-214), sequence (P35548 130-214): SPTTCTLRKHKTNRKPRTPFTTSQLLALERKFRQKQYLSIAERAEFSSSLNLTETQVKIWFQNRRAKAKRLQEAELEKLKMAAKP
sequence,measurement,setting,value
CCACCCGC,binding signal,[1],"9.19 upbm affinity estimate (log intensity, higher = more binding, comparable within an allelic series)"
same,binding signal,[2],"9.01 upbm affinity estimate (log intensity, higher = more binding, comparable within an allelic series)"
same,binding signal,[3],"9.2 upbm affinity estimate (log intensity, higher = more binding, comparable within an allelic series)"
same,binding signal,[4],"9.04 upbm affinity estimate (log intensity, higher = more binding, comparable within an allelic series)"
same,binding signal,[5],"9.21 upbm affinity estimate (log intensity, higher = more binding, comparable within an allelic series)"
same,binding signal,[6],"9.22 upbm affinity estimate (log intensity, higher = more binding, comparable within an allelic series)"
same,binding signal,[7],"9.08 upbm affinity estimate (log intensity, higher = more binding, comparable within an allelic series)"
same,binding signal,[8],"9.26 upbm affinity estimate (log intensity, higher = more binding, comparable within an allelic series)"
same,binding signal,[9],"9.36 upbm affinity estimate (log intensity, higher = more binding, comparable within an allelic series)"
same,binding signal,[10],"9.63 upbm affinity estimate (log intensity, higher = more binding, comparable within an allelic series)"
same,binding signal,[11],"9.23 upbm affinity estimate (log intensity, higher = more binding, comparable within an allelic series)"
same,binding signal,[12],"9.57 upbm affinity estimate (log intensity, higher = more binding, comparable within an allelic series)"
same,binding signal,[13],"9.16 upbm affinity estimate (log intensity, higher = more binding, comparable within an allelic series)"
same,binding signal,[14],"9.18 upbm affinity estimate (log intensity, higher = more binding, comparable within an allelic series)"
same,binding signal,[15],"9.15 upbm affinity estimate (log intensity, higher = more binding, comparable within an allelic series)"
same,binding signal,[16],"9.69 upbm affinity estimate (log intensity, higher = more binding, comparable within an allelic series)"
GGGGGCAA,binding signal,[1],"8.96 upbm affinity estimate (log intensity, higher = more binding, comparable within an allelic series)"
same,binding signal,[2],"9.04 upbm affinity estimate (log intensity, higher = more binding, comparable within an allelic series)"
same,binding signal,[17],"9.18 upbm affinity estimate (log intensity, higher = more binding, comparable within an allelic series)"
same,binding signal,[3],"8.94 upbm affinity estimate (log intensity, higher = more binding, comparable within an allelic series)"
same,binding signal,[4],"8.98 upbm affinity estimate (log intensity, higher = more binding, comparable within an allelic series)"
same,binding signal,[18],"9.24 upbm affinity estimate (log intensity, higher = more binding, comparable within an allelic series)"
same,binding signal,[5],"9.06 upbm affinity estimate (log intensity, higher = more binding, comparable within an allelic series)"
same,binding signal,[6],"8.97 upbm affinity estimate (log intensity, higher = more binding, comparable within an allelic series)"
same,binding signal,[7],"8.96 upbm affinity estimate (log intensity, higher = more binding, comparable within an allelic series)"
same,binding signal,[8],"8.89 upbm affinity estimate (log intensity, higher = more binding, comparable within an allelic series)"
same,binding signal,[9],"8.98 upbm affinity estimate (log intensity, higher = more binding, comparable within an allelic series)"
same,binding signal,[11],"9.04 upbm affinity estimate (log intensity, higher = more binding, comparable within an allelic series)"
same,binding signal,[19],"9.19 upbm affinity estimate (log intensity, higher = more binding, comparable within an allelic series)"
same,binding signal,[20],"9.04 upbm affinity estimate (log intensity, higher = more binding, comparable within an allelic series)"
same,binding signal,[13],"8.9 upbm affinity estimate (log intensity, higher = more binding, comparable within an allelic series)"
same,binding signal,[21],"9.1 upbm affinity estimate (log intensity, higher = more binding, comparable within an allelic series)"
same,binding signal,[14],"8.96 upbm affinity estimate (log intensity, higher = more binding, comparable within an allelic series)"
same,binding signal,[15],"9.01 upbm affinity estimate (log intensity, higher = more binding, comparable within an allelic series)"
same,binding signal,[22],"9.17 upbm affinity estimate (log intensity, higher = more binding, comparable within an allelic series)"
CCCCGGGG,binding signal,[1],"9.12 upbm affinity estimate (log intensity, higher = more binding, comparable within an allelic series)"
same,binding signal,[2],"8.92 upbm affinity estimate (log intensity, higher = more binding, comparable within an allelic series)"
same,binding signal,[23],"9.9 upbm affinity estimate (log intensity, higher = more binding, comparable within an allelic series)"
same,binding signal,[24],"8.16 upbm affinity estimate (log intensity, higher = more binding, comparable within an allelic series)"
same,binding signal,[3],"9.16 upbm affinity estimate (log intensity, higher = more binding, comparable within an allelic series)"
same,binding signal,[4],"8.88 upbm affinity estimate (log intensity, higher = more binding, comparable within an allelic series)"
same,binding signal,[5],"9.05 upbm affinity estimate (log intensity, higher = more binding, comparable within an allelic series)"
same,binding signal,[6],"9.06 upbm affinity estimate (log intensity, higher = more binding, comparable within an allelic series)"
same,binding signal,[7],"8.94 upbm affinity estimate (log intensity, higher = more binding, comparable within an allelic series)"
same,binding signal,[25],"8.02 upbm affinity estimate (log intensity, higher = more binding, comparable within an allelic series)"
same,binding signal,[8],"9.11 upbm affinity estimate (log intensity, higher = more binding, comparable within an allelic series)"
same,binding signal,[26],"6.97 upbm affinity estimate (log intensity, higher = more binding, comparable within an allelic series)"
same,binding signal,[9],"9.14 upbm affinity estimate (log intensity, higher = more binding, comparable within an allelic series)"
same,binding signal,[11],"9.14 upbm affinity estimate (log intensity, higher = more binding, comparable within an allelic series)"
same,binding signal,[27],"9.57 upbm affinity estimate (log intensity, higher = more binding, comparable within an allelic series)"
same,binding signal,[28],"10.1 upbm affinity estimate (log intensity, higher = more binding, comparable within an allelic series)"
same,binding signal,[29],"9.91 upbm affinity estimate (log intensity, higher = more binding, comparable within an allelic series)"
same,binding signal,[13],"9.05 upbm affinity estimate (log intensity, higher = more binding, comparable within an allelic series)"
same,binding signal,[14],"9.11 upbm affinity estimate (log intensity, higher = more binding, comparable within an allelic series)"
same,binding signal,[15],"9.08 upbm affinity estimate (log intensity, higher = more binding, comparable within an allelic series)"
same,binding signal,[30],"9.2 upbm affinity estimate (log intensity, higher = more binding, comparable within an allelic series)"
same,binding signal,[31],"10.4 upbm affinity estimate (log intensity, higher = more binding, comparable within an allelic series)"
same,binding signal,[32],"7.1 upbm affinity estimate (log intensity, higher = more binding, comparable within an allelic series)"
